Records with an inconclusive call do not appear. Active and inactive are the calls of the source. Calls follow the shape of the dose curve; as a rule, active = well fitted inhibition curve with a large enough effect; inconclusive = small, poorly fitted or top-dose-only effect; inactive = flat fitted curve, though single readings scatter.
Columns and labels:
Assay in all cases: qHTS profiling for inhibitors of Plasmodium falciparum proliferation (AID 504749); also: nearly all actives have a fitted effect of over 60% in size;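 as to activity, negative = inhibition: 0% = DMSO vehicle and full inhibition = artemisinin control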
Conditions in all cases: P. falciparum in erythrocytes, SYBR Green DNA, 72 h; series mostly up to 28.7 µM
CP256 = test system: CP256
Summary of the method: (§1)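 SYBR Green fluorescence of parasite DNA, read after lysis and overnight dark incubation, measured growth over 72 h in erythrocyte culture at 0.3% parasitemia and 2.5% hematocrit. Data normalised to DMSO and 0.29 uM artemisinin, with plate-drift correction.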

CP260 = test system: CP260
Summary of the method: as §1

CP265 = test system: CP265
Summary of the method: as §1

CP266 = test system: CP266
Summary of the method: as §1

CP268 = test system: CP268
Summary of the method: as §1

CP269 = test system: CP269
Summary of the method: as §1

CP286 = test system: CP286
Summary of the method: as §1

CP297 = test system: CP297
Summary of the method: as §1

CP262 = test system: CP262
Summary of the method: as §1

CP291 = test system: CP291
Summary of the method: as §1
Potency is read from the fitted curve at half-maximal effect.

COC(=O)C(c1ccccc1)C1CCCCN1 (stereo not drawn)
inactive: Potency (CP256) | Potency (CP260) | Potency (CP265) | outcome (CP266) | Potency (CP268) | Potency (CP269) | Potency (CP286) | Potency (CP297)

COc1ccc2c(c1)C13CCCC[C@@H]1C(C2)N(C)CC3 (stereo partly drawn)
active: Potency (CP260) 11.2 µM
inactive: Potency (CP262) | outcome (CP266) | Potency (CP286) | Potency (CP297)

CCOC(=O)CC(SP(=S)(OC)OC)C(=O)OCC (stereo not drawn)
inactive: Potency (CP256) | Potency (CP260) | Potency (CP262) | Potency (CP265) | Potency (CP268) | Potency (CP269) | Potency (CP286) | Potency (CP291) | Potency (CP297)

Cc1nnc2n1-c1ccc(Cl)cc1C(c1ccccc1)=NC2
inactive: Potency (CP260) | Potency (CP262) | Potency (CP265) | outcome (CP266) | Potency (CP268) | Potency (CP269) | Potency (CP286) | Potency (CP291) | Potency (CP297)

O=C1c2ccccc2C(=O)c2ccccc21
active: Potency (CP265) 10 µM
inactive: Potency (CP256) | Potency (CP262) | outcome (CP266) | Potency (CP268) | Potency (CP286) | Potency (CP291) | Potency (CP297)

CCCC(C)(COC(N)=O)COC(N)=O
inactive: Potency (CP256) | Potency (CP260) | Potency (CP262) | Potency (CP265) | outcome (CP266) | Potency (CP268) | Potency (CP269) | Potency (CP286) | Potency (CP297)

COc1ccc2c(c1OC)C(=O)O[C@H]2[C@@H]1c2cc3c(cc2CCN1C)OCO3
inactive: Potency (CP262) | outcome (CP266) | Potency (CP268) | Potency (CP269) | Potency (CP291) | Potency (CP297)

CC(C)c1cccc(C(C)C)c1O
inactive: Potency (CP256) | Potency (CP260) | Potency (CP262) | Potency (CP265) | outcome (CP266) | Potency (CP286)

COP(=S)(OC)SCN1C(=O)c2ccccc2C1=O
inactive: Potency (CP256) | Potency (CP260) | Potency (CP262) | Potency (CP265) | Potency (CP268) | Potency (CP269) | Potency (CP286) | Potency (CP291) | Potency (CP297)

C=C(C)[C@H]1CN[C@H](C(=O)O)[C@H]1CC(=O)O
inactive: Potency (CP256) | Potency (CP260) | Potency (CP262) | Potency (CP265) | Potency (CP269) | Potency (CP286) | Potency (CP291)

CCCCC/C=C\C/C=C\C/C=C\C/C=C\CCCC(=O)NCC(=O)O
inactive: activity, negative = inhibition (CP256) 0.973% [at 2.67 µM] | activity, negative = inhibition (CP260) 4.28% [at 2.67 µM] | activity, negative = inhibition (CP262) 2.09% [at 2.67 µM] | activity, negative = inhibition (CP265) 2.88% [at 2.67 µM] | activity, negative = inhibition (CP268) -7.02% [at 2.67 µM] | activity, negative = inhibition (CP269) 0.824% [at 2.67 µM] | activity, negative = inhibition (CP286) 0.0979% [at 2.67 µM] | activity, negative = inhibition (CP291) -4.76% [at 2.67 µM] | activity, negative = inhibition (CP297) -4.97% [at 2.67 µM]

Nc1ccccc1C(=O)O
inactive: Potency (CP256) | Potency (CP260) | Potency (CP262) | Potency (CP265) | Potency (CP268) | Potency (CP269) | Potency (CP286) | Potency (CP291) | Potency (CP297)

CC(C)(C)NCC(O)c1cc(Cl)c(N)c(C(F)(F)F)c1 (stereo not drawn)
active: Potency (CP256) 11.2 µM | Potency (CP260) 12.6 µM | Potency (CP265) 8.91 µM | Potency (CP297) 15.1 µM
inactive: outcome (CP266)

CN1CCC(O)(c2ccc(F)cc2)C(C(=O)c2ccc(F)cc2)C1 (stereo not drawn)
inactive: Potency (CP256) | Potency (CP262) | Potency (CP265) | outcome (CP266) | Potency (CP268) | Potency (CP269) | Potency (CP286) | Potency (CP291) | Potency (CP297)

O=P1(N(CCCl)CCCl)NCCCO1 (stereo not drawn)
inactive: Potency (CP260) | Potency (CP262) | Potency (CP265) | outcome (CP266) | Potency (CP268) | Potency (CP269) | Potency (CP286) | Potency (CP291) | Potency (CP297)

CCOP(=S)(OCC)Oc1ccc2c(C)c(Cl)c(=O)oc2c1
inactive: Potency (CP262)
active: Potency (CP286) 10 µM

O=C(Nc1ccc(Br)cc1)c1cc(Br)cc(Br)c1O
inactive: Potency (CP256) | Potency (CP260) | Potency (CP265) | outcome (CP266) | Potency (CP268) | Potency (CP269) | Potency (CP286) | Potency (CP291) | Potency (CP297)
